High-throughput results (PubChem)
KCNQ2 block – rat KCNQ2 potassium channel inhibitors, primary screen, cell-based, CHO-K1, FluxOR thallium flux, B-score | B-score at 10 µM | 20 min; active compounds read low | 310,000 tested, 1.1% active | Potassium voltage-gated channel subfamily KQT member 2 (Rattus norvegicus), O88943;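 active = fluorescence ratio B-score at most minus 3 library SDs, with starting brightness B-score within 2 library SDs, cut at about -5.5 in these data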
KCNQ2 enhance – potentiators of rat KCNQ2 potassium channel; CHO-K1 KCNQ2, FluxOR thallium flux fluorescence; active compounds read high; B-score at 10 µM; 310,000 tested, 0.54% active; AID 2239, 2010;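 active = fluorescence ratio B-score at least 3 SD of library B-scores, with initial fluorescence B-score within 3 of them, cut at about 5.3 in these data; same plate scores as AID 2156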;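 also: B-score of peak minus minimum over baseline fluorescence ratio after K+ and Tl+ stimulus; positive B-score means potentiation of KCNQ2 with more thallium influx and brighter signal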
Kir21 conf inh – mouse Kir2.1 channel blockers, retest, confirmation, cell-based, FluxOR thallium flux, duplicate; Tl flux remaining, % of negative control (active compounds read low), % at 10 µM; shares compounds with KCNQ2 enhance; Kir2.1-expressing cells, FluxOR thallium flux fluorescence; active compounds read low; 2,300 tested, 41% active;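 active = Primary-screen hit whose thallium flux fell at least 3 control SD below untreated wells in both duplicates, with normal baseline fluorescence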
HEK293 ctr – counter-screen for Kir2.1 inhibitors: effect in parental HEK293 cells. shares compounds with KCNQ2 enhance. FluxOR thallium flux fluorescence; 0% = unstimulated blank wells. FluxOR signal as % of negative control (100 = no effect), % at 10 µM. 2,300 tested, 19% active;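 active = dye signal at least 3 control SD above or below untreated wells in both duplicates, raw fluorescence within 3, either direction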;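 also: percent is based on the flux ratio of peak minus minimum fluorescence over baseline F0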
CHO-K1 Tl ctr – nonspecific thallium flux increase in parental CHO-K1, confirmation, counter-screen for KCNQ2 potentiator project, cell-based, FluxOR thallium flux, duplicate; shares compounds with KCNQ2 enhance; parental CHO-K1 cells, FluxOR thallium flux fluorescence; zero = vehicle mean+3SD, 100% = vehicle-minus-blank window; activity increase over 3SD of controls, % at 10 µM; 1,200 tested, 43% active; AID 2282, 2010;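 active = signal rise of at least 3 SD above the untreated control mean, in both duplicate wells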;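 also: counter screen of KCNQ2 potentiator hits so any rise reflects channel-independent effects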
KCNQ1 pot spec – human KCNQ1 channel potentiation off-target, confirmation, selectivity assay for KCNQ2 potentiator project, cell-based, CHO, FluxOR thallium flux | 1,200 tested, 28% active | shares compounds with KCNQ2 enhance | CHO KCNQ1 stable, FluxOR thallium flux fluorescence; beyond 3SD, as % of vehicle-control signal | activation over 3SD threshold, % at 10 µM;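 active = fluorescence ratio rise of at least 3 SD of vehicle wells above their mean, in both replicate wells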
KCNQ2 pot confirm – rat KCNQ2 channel potentiators, confirmation, cell-based, CHO, FluxOR thallium flux, duplicate; 1,200 tested, 68% active; shares compounds with KCNQ2 enhance; CHO-KCNQ2 cells, FluxOR thallium flux fluorescence; potentiation, less the hit threshold, % at 10 µM;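 active = fluorescence ratio rising 3 SD or more over the vehicle control mean in both replicates, plus primary screen hit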;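 also: peak minus minimum thallium fluorescence divided by baseline after K/Tl stimulus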
Kir2-1 sel – mouse Kir2.1 channel activation off-target, confirmation, selectivity assay for KCNQ2 potentiator project, cell-based, HEK293, FluxOR thallium flux; AID 2345, 2010; activity over 3SD threshold, % at 10 µM; HEK293 Kir2.1, FluxOR thallium flux fluorescence; shares compounds with KCNQ2 enhance; 1,200 tested, 2% active;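 active = fluorescence ratio rise of at least 3 SD above the vehicle-control mean, seen in both replicates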
KCNQ2 W236L MoA – potentiators of retigabine-insensitive KCNQ2 W236L, mechanism study for KCNQ2 potentiator project, cell-based, rat KCNQ2 W236L, CHO, automated patch clamp; shares compounds with KCNQ2 enhance; automated patch clamp current; current increase over 3SD of negative controls (%), active compounds read high, % at 25 µM; 940 tested, 10% active; AID 2558, 2010;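 active = current increase at least 3 SD of the untreated controls above them in both duplicate recordings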
A number is an active result; 0 = inactive; - = no result given. In the library only some 1.6% were active in any assay of this set; here they are far more common.

SMILES | KCNQ2 block | KCNQ2 enhance | Kir21 conf inh | HEK293 ctr | CHO-K1 Tl ctr | KCNQ1 pot spec | KCNQ2 pot confirm | Kir2-1 sel | KCNQ2 W236L MoA
COc1ccc(OC)c(NC(=O)c2[nH]c(C)c(C(C)=O)c2C)c1 | 0 | 0 | - | - | - | - | - | - | -
CC1CC(NC(=O)CC#N)CC(C)(C)C1 (centres undefined) | 0 | - | - | - | - | - | - | - | -
CCN1CCN(c2cc(C(C)C)nc3c(-c4ccccc4)c(C)nn23)CC1 | 0 | - | 60.0% | 0 | - | - | - | - | -
CCN(CCNCC(O)COCc1ccc(Cl)cc1)c1cccc(C)c1 (centres undefined) | 0 | - | 36.5% | 0 | - | - | - | - | -
CCOc1ccc(C(C)NC(=O)C2CCCC2)cc1 (centres undefined) | 0 | 0 | - | - | - | - | - | - | -
CSc1nnc(NC(=O)c2nc(S(=O)(=O)Cc3ccccc3F)ncc2Cl)s1 | 0 | 10.1 | - | - | 0 | 0 | 50.0 | 0 | 17.9%
COc1ccccc1NC(=O)Nc1cc(C(C)C)ccc1C | 0 | 0 | - | - | - | - | - | - | -
COc1ccccc1N1CCN(/N=C/c2cccc(OC)c2O)CC1 | 0 | - | - | - | - | - | - | - | -
CN(C(=O)CSc1ncnc2scc(-c3ccccc3)c12)C1CCS(=O)(=O)C1 (centres undefined) | 0 | 0 | - | - | - | - | - | - | -
CC(C)CC(=O)NC(Nc1ccccc1F)C(Cl)(Cl)Cl (centres undefined) | 0 | - | - | - | - | - | - | - | -
O=C(NNC(=O)c1cc2ccccc2cc1O)c1cccs1 | 0 | 0 | - | - | - | - | - | - | -
COc1cc(NS(=O)(=O)c2ccc(NC(=S)NC(=O)COc3ccccc3OC)cc2)nc(OC)n1 | 0 | - | - | - | - | - | - | - | -
O=C(c1ccco1)N1CCN(Cc2nnc(-c3cccc(Cl)c3)o2)CC1 | 0 | 0 | - | - | - | - | - | - | -
Cc1cccc(N2CCN(C(=O)C3CCN(S(=O)(=O)c4c(C)noc4C)CC3)CC2)c1C | 0 | 0 | - | - | - | - | - | - | -
O=C(NNC(=O)c1ccco1)c1csc(N2CCOCC2)n1 | 0 | - | - | - | - | - | - | - | -
O=C(Nc1ncccc1O)c1ccc2c(c1)OCCO2 | 0 | - | - | - | - | - | - | - | -
CCCCCC[C@@H]([C@@H](C)O)n1cnc2c(N)ncnc21 | 0 | 0 | - | - | - | - | - | - | -
Oc1c(Br)cc(Br)cc1/C=N/n1c(-c2ccccc2)n[nH]c1=S | 0 | 11 | 0 | 0 | 12 | 0 | 11 | 0 | 0
COc1ccc(NC(=O)CSc2nc3ccccc3c(=O)n2CCCN2CCCCC2)c(OC)c1 | 0 | - | 62% | 0 | - | - | - | - | -
Cc1cc(-c2nc(-c3ccncc3)no2)ccc1[N+](=O)[O-] | 0 | 0 | - | - | - | - | - | - | -
CC(C)CCC(CCNCc1ccccn1)c1ccc(Cl)cc1 (centres undefined) | 0 | 0 | 35.5% | 0 | - | - | - | - | -
CCCCCC(O)(c1ccc(OC)cc1)C(CN1CCOCC1)c1ccccc1 (centres undefined) | 0 | 6.2 | 0 | 0 | 62 | 0 | 0 | 0 | 0
CCCOc1ccc(CSC(=N)N)cc1C(=O)OC | 0 | 0 | - | - | - | - | - | - | -
Cc1cc(Cl)c(S(=O)(=O)N2CCN(c3ccc(F)cc3)CC2)cc1OCC(=O)NC1CCCCC1 | 0 | 16.3 | 0 | 0 | 52.7 | 0 | 60.3 | 0 | 0
